The values below come from PubChem BioAssay.

Structures are written as SMILES. Active and inactive are the calls of the source.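 Rule for the calls, unless noted: active = compound raises insulin release from rat beta cells at 5 mM glucose, no numeric limit stated; inactive = the rest.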

The nature of assay [1]: Wnt pathway potentiators raising nuclear beta-catenin – imaging, WNT3A-conditioned medium, mouse C2C12, NPC library, primary screen (AID 1117326; in the data active = nuclear beta-catenin stimulation mostly above about 4.2%, no sharp cut-off; inactive = mostly below about 10%; note: reference of the scale not given here). The following applies: stronger effect = higher value.
Assay [2] in a line: stimulators of insulin release from INS-1E, primary screen, cell-based, 5 mM glucose, NPC library (AID 1117329). Note: reference of the scale not given here. The following applies: rat INS-1E insulin secretion, at 10 µM, stronger effect = higher value.
Assay [3] is described as follows: growth inhibition of GSK3B-pretreated HCT116 cells – cell-based, CellTiter-Glo, 0.2 to 20 µM (AID 1117336;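 active = compounds lowering colon cancer cell viability after pretreatment blocking the GSK3B kinase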). The conditions noted are these: HCT116 viability after GSK3B inhibitor, at 20 µM, stronger effect = higher value. For orientation: Cellular ATP, detected with luciferase, serves as a proxy for viable cell number.
Assay [4] can be described thus: inhibition of endothelial tube formation, primary screen, imaging, VEGF stimulated, CD31 staining, tube area, NPC library (AID 1117340;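 active = compound that reduces growth-factor-driven endothelial tube area in a mixed cell culture, no cutoff stated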). The conditions noted are these: VEGF-stimulated ADSC/ECFC co-culture, at 10 µM, stronger effect = higher value.
The nature of assay [5]: GLP1 release stimulators, primary, NCI-H716, NPC library (AID 1117341;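 active = compound raises GLP1 secretion from the human gut endocrine cells, with no numeric limit stated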; note: reference of the scale not given here). The following applies: NCI-H716 cells, at 10 µM, stronger effect = higher value.
Assay [6] is described as follows: HCT116 colon cancer cell growth inhibition, primary screen, CellTiter-Glo luminescence, NPC library (AID 1117342;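 active = compounds that lower survival of HCT116 colon cancer cells in the luminescence readout, no numeric limit stated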). The conditions noted are these: at 20 µM (top of the series).
Assay [7] can be described thus: reduced SW480 viability measured with CellTiter-Glo, NPC library, primary (AID 1117343;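 active = compounds that lower viability of the colon cancer cells in the luminescence readout, with no numeric limit stated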). The following applies: CellTiter-Glo luminescence; at 20 µM (top of the series).
A short description of assay [8]: NPC library primary testing for decreased DLD-1 cell viability via CellTiter-Glo (AID 1117346;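 active = compounds that lower survival of DLD-1 colon cancer cells in the luminescence readout, no cutoff given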). The following applies: DLD-1 viability, CellTiter-Glo luminescence; at 20 µM (top of the series).

Consider `COc1cccc2c1C(=O)c1c(O)c3c(c(O)c1C2=O)C[C@@](O)(C(=O)CO)C[C@@H]3O[C@H]1C[C@H](N)[C@H](O[C@@H]2CCCCO2)[C@H](C)O1`, for which the nuclear beta-catenin stimulation in assay [1] (at 10 µM) was 26.6% (active); in assay [1] (stimulation, at 2 µM), 79.4%. Also, the insulin secretion stimulation in assay [2] was 0.2% (inactive). Moreover, the viability decrease in assay [3] was 78.8% (active). Besides, in assay [4], the tube area decrease was -67.7% (active). For the same molecule, in assay [5], the GLP1 secretion stimulation is -0.8% (inactive). Also, the inhibition of viability in assay [6] was 66.5% (active). Also, the figures for the viability decrease (inhibition) in assay [7] and in assay [8] were 81% (active) and 76% (active), respectively.

For the molecule `NC(=O)C[C@H](N)C(=O)O`, the nuclear beta-catenin stimulation in assay [1] (at 10 µM) is 3% (inactive); in assay [1] (stimulation, at 2 µM), 1.1%. In addition, in assay [2], the insulin secretion stimulation is -1.3% (inactive). Further, the viability decrease in assay [3] was -1% (inactive). Further, in assay [4], the tube area decrease was -19.4% (inactive). Further, in assay [5], the GLP1 secretion stimulation is 2.4% (inactive). The inhibition of viability in assay [6] is 0.3% (inactive). Besides, the values for the viability decrease (inhibition) in assay [7] and in assay [8] were 0.2% (inactive) and 5.4% (inactive), respectively.

As for `c1ccc2sc(SSc3nc4ccccc4s3)nc2c1`, the nuclear beta-catenin stimulation in assay [1] (at 10 µM) was 2.2% (inactive); in assay [1] (stimulation, at 2 µM), 0.3%. Moreover, the insulin secretion stimulation in assay [2] was -0.6% (inactive). Further, the viability decrease in assay [3] is -0.8% (inactive). For the same molecule, in assay [4], the tube area decrease was -4.4% (inactive). Besides, the GLP1 secretion stimulation in assay [5] is 22.3% (active). The inhibition of viability in assay [6] is -5.7% (inactive). The values for the viability decrease (inhibition) in assay [7] and in assay [8] were -1% (inactive) and -20.5% (inactive), respectively.

In the case of `CC(=O)O[C@H]1C[C@@H]2CC[C@H]3[C@H]4C[C@H]([N+]5(C)CCCCC5)[C@@H](OC(C)=O)[C@@]4(C)CC[C@@H]3[C@@]2(C)C[C@H]1[N+]1(C)CCCCC1`, the nuclear beta-catenin stimulation was 0.7% (inactive) in assay [1] (at 10 µM) and 0.2% in assay [1] (stimulation, at 2 µM). The insulin secretion stimulation in assay [2] was -1.1% (inactive). In addition, the viability decrease in assay [3] is -2.7% (inactive). For the same molecule, in assay [4], the tube area decrease was 9.9% (inactive). Moreover, the GLP1 secretion stimulation in assay [5] is -1.6% (inactive). The inhibition of viability in assay [6] is -3.6% (inactive). Also, the viability decrease (inhibition) in assay [7] is -1.7% (active); in assay [8], -2.8% (inactive).

For `CCCCCCCC/C=C/C(=O)O`, the nuclear beta-catenin stimulation was 1.3% (inactive) in assay [1] (at 10 µM) and 0.6% in assay [1] (stimulation, at 2 µM). For the same molecule, the insulin secretion stimulation in assay [2] is 1.9% (inactive). The viability decrease in assay [3] was -52.2% (inactive). Moreover, in assay [4], the tube area decrease was -10.1% (inactive). In addition, the GLP1 secretion stimulation in assay [5] was -3.8% (inactive). The inhibition of viability in assay [6] was 5.93% (inactive). The viability decrease (inhibition) in assay [7] was 85.3% (active); in assay [8], 45% (inactive).

Consider `O=C(CCOCCOCCOCCOCCC(=O)Nc1c(I)cc(I)c(C(=O)O)c1I)Nc1c(I)cc(I)c(C(=O)O)c1I`, for which the nuclear beta-catenin stimulation in assay [1] (at 10 µM) was -0.1% (inactive); in assay [1] (stimulation, at 2 µM), -1.6%. In assay [2], the insulin secretion stimulation was 0.1% (inactive). Also, the viability decrease in assay [3] was -4.7% (inactive). Besides, the tube area decrease in assay [4] was -12% (inactive). Moreover, in assay [5], the GLP1 secretion stimulation was 0.3% (inactive). The inhibition of viability in assay [6] was -2.1% (inactive). The viability decrease (inhibition) was -14.8% (inactive) in assay [7] and -2.6% (inactive) in assay [8].

With `CNC(=O)c1c(I)c(NC(=O)CCCCC(=O)Nc2c(I)c(C(=O)O)c(I)c(C(=O)NC)c2I)c(I)c(C(=O)O)c1I`, the nuclear beta-catenin stimulation in assay [1] (at 10 µM) was -0.7% (inactive); in assay [1] (stimulation, at 2 µM) it was 2.2%. Further, the insulin secretion stimulation in assay [2] was -0.3% (inactive). In assay [3], the viability decrease was -17.5% (inactive). Moreover, the tube area decrease in assay [4] is -0.8% (inactive). Besides, the GLP1 secretion stimulation in assay [5] was -0.4% (inactive). Further, the inhibition of viability in assay [6] is 9.4% (inactive). The viability decrease (inhibition) in assay [7] was -3.6% (inactive); in assay [8] it was -2.4% (inactive).

`O=C(/C=C/c1ccc(O)c(O)c1)O[C@@H]1C[C@@](OC(=O)/C=C/c2ccc(O)c(O)c2)(C(=O)O)C[C@@H](O)[C@@H]1O`: the nuclear beta-catenin stimulation in assay [1] (at 10 µM) was 0.7% (inactive); in assay [1] (stimulation, at 2 µM), 0.9%. For the same molecule, the insulin secretion stimulation in assay [2] was -0.6% (inactive). Further, the viability decrease in assay [3] is -72.8% (inactive). In addition, in assay [4], the tube area decrease is 8.1% (inactive). Besides, the GLP1 secretion stimulation in assay [5] was 3.7% (inactive). Moreover, the inhibition of viability in assay [6] was 6.6% (inactive). For the same molecule, the viability decrease (inhibition) in assay [7] was 6.5% (inactive); in assay [8], -13.6% (inactive).

Consider `CC1CCCCN1CCCOC(=O)c1ccc(OC2CCCCC2)cc1` (stereo unspecified), for which the nuclear beta-catenin stimulation in assay [1] (at 10 µM) is 14.4% (inactive); in assay [1] (stimulation, at 2 µM) it was 4.4%. For the same molecule, the insulin secretion stimulation in assay [2] was 12.4% (inactive). Moreover, in assay [3], the viability decrease was 21.7% (inactive). In assay [4], the tube area decrease is -14.7% (inactive). In assay [5], the GLP1 secretion stimulation is 5.9% (inactive). Moreover, the inhibition of viability in assay [6] is 83.6% (active). The viability decrease (inhibition) was 111% (active) in assay [7] and 94.7% (active) in assay [8].
